Measurements as given in PubChem BioAssay AID1159580 (chemical genetic matrix, 2015).
Out of some 5,500 compounds screened, about 2,000 (36%) were called active. About 18% were inconclusive and are not listed. Rule as the data show it: active = normalized growth mostly below about 0.91 (no sharp cut-off); inconclusive = no clear call, values can overlap the other calls; inactive = mostly above about 0.92. The list shows a part of the results.

Experiment: chemical genetic growth profiling, strain panel (AID 1159580);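 also: tested at 20 µM; growth read once vehicle control cultures reached saturation at 30 °C; 1 = growth at the plate median or of vehicle wells; lower values mean less growth of the strain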
Details: S. cerevisiae deletion strains, growth OD

Measured: normalized growth

COc1cc(OC)c2c(=O)c(-c3ccccc3)c(C)oc2c1OC
inactive: locus YAL013W, strain DEP1, stronger effect = lower value 1.01 | locus YAL021C, strain ccr4, stronger effect = lower value 0.984 | locus YAL026C, strain drs2, stronger effect = lower value 0.986 | locus YAL030W, strain snc1, stronger effect = lower value 0.976 | locus YBL061C, strain skt5, stronger effect = lower value 0.975 | locus YBR009C, strain hhf1, stronger effect = lower value 0.953 | locus YBR021W, strain FUR4, stronger effect = lower value 1 | locus YBR023C, strain chs3, stronger effect = lower value 0.987 | locus YBR171W, strain sec66, stronger effect = lower value 0.984 | locus YBR229C, strain ROT2, stronger effect = lower value 1 | locus YBR231C, strain swc5, stronger effect = lower value 0.993 | locus YBR279W, strain paf1, stronger effect = lower value 0.986 | locus YCL011C, strain gbp2, stronger effect = lower value 0.973 | locus YCL016C, strain dcc1, stronger effect = lower value 0.987 | locus YCL029C, strain bik1, stronger effect = lower value 1 | locus YCL061C, strain MRC1, stronger effect = lower value 0.988 | locus YCL069W, strain vba3, stronger effect = lower value 0.974 | locus YCR088W, strain abp1, stronger effect = lower value 0.988 | locus YDL005C, strain med2, stronger effect = lower value 0.973 | locus YDL035C, strain GPR1, stronger effect = lower value 1.02 | locus YDL040C, strain nat1, stronger effect = lower value 0.985 | locus YDL074C, strain BRE1, stronger effect = lower value 1.02 | locus YDL101C, strain DUN1, stronger effect = lower value 1.01 | locus YDL134C, strain PPH21, stronger effect = lower value 1 | locus YDL185W, strain tfp1, stronger effect = lower value 1 | locus YDL192W, strain arf1, stronger effect = lower value 0.995 | locus YDR001C, strain nth1, stronger effect = lower value 0.987 | locus YDR069C, strain doa4, stronger effect = lower value 0.966 | locus YDR101C, strain arx1, stronger effect = lower value 0.984 | locus YDR137W, strain rgp1, stronger effect = lower value 0.955 | locus YDR150W, strain NUM1, stronger effect = lower value 1.02 | locus YDR159W, strain sac3, stronger effect = lower value 0.973 | locus YDR162C, strain NBP2, stronger effect = lower value 1.02 | locus YDR195W, strain ref2 0.921 | locus YDR297W, strain sur2, stronger effect = lower value 0.988 | locus YDR318W, strain mcm21, stronger effect = lower value 0.995 | locus YDR334W, strain swr1, stronger effect = lower value 0.981 | locus YDR335W, strain msn5, stronger effect = lower value 0.997 | locus YDR388W, stronger effect = lower value 0.988 | locus YDR392W, strain spt3, stronger effect = lower value 0.925 | locus YDR502C, strain sam2, stronger effect = lower value 0.997 | locus YEL003W, strain gim4, stronger effect = lower value 0.987 | locus YEL037C, strain rad23, stronger effect = lower value 0.981 | locus YEL061C, strain CIN8 (second series), stronger effect = lower value 0.967 | locus YEL061C, strain CIN8, stronger effect = lower value 1.01 | locus YER015W, strain faa2, stronger effect = lower value 0.981 | locus YER016W, strain bim1, stronger effect = lower value 0.986 | locus YER110C, stronger effect = lower value 0.994 | locus YER111C, strain swi4, stronger effect = lower value 0.971 | locus YER155C, strain BEM2 (second series), stronger effect = lower value 0.978 | locus YER155C, strain BEM2, stronger effect = lower value 1.01 | locus YER167W, strain BCK2, stronger effect = lower value 1 | locus YFR010W, strain ubp6, stronger effect = lower value 0.98 | locus YGL078C, strain dbp3, stronger effect = lower value 0.998 | locus YGL086W, strain mad1, stronger effect = lower value 1 | locus YGL167C, strain pmr1, stronger effect = lower value 0.97 | locus YGL173C, strain kem1, stronger effect = lower value 0.99 | locus YGL227W, strain vid30, stronger effect = lower value 0.961 | locus YGL240W, strain doc1, stronger effect = lower value 0.977 | locus YGL248W, strain PDE1, stronger effect = lower value 1 | locus YGL253W, strain hxk2, stronger effect = lower value 0.994 | locus YGR078C, strain PAC10, stronger effect = lower value 1.01 | locus YGR135W, strain pre9, stronger effect = lower value 0.993 | locus YGR229C, strain SMI1, stronger effect = lower value 1.03 | locus YGR252W, strain gcn5, stronger effect = lower value 0.943 | locus YHR013C, strain ard1, stronger effect = lower value 0.94 | locus YHR027C, strain rpn1, stronger effect = lower value 0.987 | locus YHR030C, strain SLT2, stronger effect = lower value 1.01 | locus YHR079C, strain IRE1 (second series), stronger effect = lower value 0.989 | locus YHR094C, strain hxt1, stronger effect = lower value 0.993 | locus YHR129C, strain ARP1, stronger effect = lower value 1 | locus YHR142W, strain chs7, stronger effect = lower value 1.01 | locus YHR200W, strain rpn10, stronger effect = lower value 0.997 | locus YIL066C, strain RNR3, stronger effect = lower value 1.01 | locus YIL073C, strain SPO22, stronger effect = lower value 0.999 | locus YIL125W, strain kgd1, stronger effect = lower value 0.997 | locus YIR030C, strain dcg1, stronger effect = lower value 1 | locus YJL092W, strain hpr5, stronger effect = lower value 0.987 | locus YJL095W, strain BCK1, stronger effect = lower value 1.01 | locus YJL115W, strain asf1, stronger effect = lower value 1 | locus YJL129C, strain trk1, stronger effect = lower value 0.946 | locus YJL134W, strain LCB3, stronger effect = lower value 1.01 | locus YJL154C, strain vps35, stronger effect = lower value 0.985 | locus YJL164C, strain tpk1, stronger effect = lower value 1 | locus YJL166W, strain qcr8, stronger effect = lower value 0.98 | locus YJL168C, strain set2, stronger effect = lower value 0.997 | locus YJL187C, strain SWE1 (second series), stronger effect = lower value 1.01 | locus YJL187C, strain SWE1, stronger effect = lower value 0.987
